Bioassay records as filed in PubChem.
APEX1 inh – blocks human APE1 abasic DNA cleavage; actives 0.35% (n = 350,000); AID 2517; Potency, µM (highest dose often 65.8 µM), without a hit: at the highest dose activity change, negative = inhibition, actives largely listed as inhibitors; P27695; recombinant APE1, TAMRA/BHQ-2 abasic DNA cleavage fluorescence;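 note: potency is the fitted concentration of half-maximal effect; plate controls were vehicle for no effect and reference inhibitor for full effect; nearly all actives have a fitted effect of over 55% in size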
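Kinetic fluorescence read (525 ex/598 em nm, three reads 60 s apart) of AP-site incision; signal = third minus first read. Enzyme 0.75 nM, dual-labelled THF duplex 50 nM, compound preincubation 15 min RT.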
Pol eta inh-1 – blocks human DNA polymerase eta activity. Q9Y253. recombinant Pol eta, fluorescent DNA replication assay. Potency, µM (top dose mostly 114 µM), for inactives: at the highest dose activity change, negative = inhibition, most hits filed as inhibitors. actives 1.2% (n = 390,000). AID 588591; note: potency is the fitted concentration of half-maximal effect; % is set by controls: 0 for no effect and ±100 for the full control effect
Target sequence (Q9Y253 whole entry, looked up): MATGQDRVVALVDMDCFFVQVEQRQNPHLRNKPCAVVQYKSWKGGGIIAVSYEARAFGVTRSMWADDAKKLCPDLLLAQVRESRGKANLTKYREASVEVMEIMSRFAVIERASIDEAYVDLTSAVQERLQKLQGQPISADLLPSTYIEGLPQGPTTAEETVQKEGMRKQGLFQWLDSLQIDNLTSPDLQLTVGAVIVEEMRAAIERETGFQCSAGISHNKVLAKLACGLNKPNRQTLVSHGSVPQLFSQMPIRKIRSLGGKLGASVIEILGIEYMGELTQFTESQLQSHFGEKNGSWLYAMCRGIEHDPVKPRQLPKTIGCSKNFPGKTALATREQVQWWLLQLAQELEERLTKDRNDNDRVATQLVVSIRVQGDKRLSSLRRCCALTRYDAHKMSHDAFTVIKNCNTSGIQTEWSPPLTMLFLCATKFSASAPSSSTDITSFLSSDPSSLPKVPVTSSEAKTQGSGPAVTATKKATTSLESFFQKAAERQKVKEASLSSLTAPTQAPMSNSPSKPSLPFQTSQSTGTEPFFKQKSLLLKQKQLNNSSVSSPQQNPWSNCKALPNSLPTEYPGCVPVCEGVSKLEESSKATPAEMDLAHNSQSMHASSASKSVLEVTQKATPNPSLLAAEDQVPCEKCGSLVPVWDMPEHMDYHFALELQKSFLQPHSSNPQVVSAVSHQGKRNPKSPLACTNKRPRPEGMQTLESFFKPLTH
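Pol eta (10 nM) was preincubated with compounds for 15 min at room temperature, after which fluorescent replication substrate (50 nM final) was added to start the reaction. Fluorescence was read kinetically at 0 and 10 min.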
Pol beta inh – blocks human DNA polymerase beta activity. P06746. Pol beta primer extension/strand displacement, fluorescence kinetic. Potency, µM (doses to about 114 µM), without a hit: top-dose activity change, negative = inhibition, actives largely listed as inhibitors. actives 1.3% (n = 340,000). AID 485314; note: potency is the fitted concentration of half-maximal effect; % is set by controls: 0 for no effect and ±100 for the full control effect
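Values derive from four-parameter Hill fits of normalized kinetic data: reads at 0 and 10 min following addition of 50 nM substrate to 10 nM Pol beta preincubated 15 min with compound.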
GLS inh – blocks human kidney-isoform glutaminase activity; O94925; Potency, µM (doses to about 45.5 µM), without a hit: at the highest dose activity change, negative = inhibition, hits mostly inhibitors; AID 624170; GLS enzymatic activity, qHTS titration; actives 0.21% (n = 410,000); note: potency is the fitted concentration of half-maximal effect; % is set by controls: 0 for no effect and ±100 for the full control effect
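hKGA in 45 mM KH2PO4 pH 8.2, 0.02% Tween-20 with pin-transferred compounds; 1 mM L-glutamine (stock) plus glutamate oxidase/HRP/Amplex Red coupling added. Fluorescence read initially and after 30 min at RT.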
Pol iota inh – DNA polymerase iota (human) inhibition; AID 588590; Pol iota fluorescent replication assay, 10 min; Potency, µM (highest dose often 115 µM), inactives show at the highest dose activity, negative = inhibition, actives largely listed as inhibitors; actives 1% (n = 390,000); Q9UNA4; note: potency is the fitted concentration of half-maximal effect
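Pol iota at 10 nM preincubated 15 min with compounds at room temperature; reaction started with fluorescent substrate, 50 nM final. Fluorescence read kinetically at 0 and 10 min; buffer-only wells as negative control.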
POLK inh – blocks human DNA polymerase kappa activity | Q9UBT6 | purified Pol kappa, fluorescent DNA synthesis assay, 10 min | Potency, µM (highest dose often 107 µM), without a hit: at the highest dose activity, negative = inhibition, most hits filed as inhibitors | actives 0.53% (n = 400,000) | AID 588579; note: potency is the fitted concentration of half-maximal effect; % is set by controls: 0 for no effect and ±100 for the full control effect
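50 nM final substrate added after 15 min RT preincubation of 10 nM Pol kappa with compound; fluorescence read at 0 and 10 min.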
GALK confirm – galactokinase (human) inhibition, confirmation | purified GALK, Kinase-Glo ATP depletion luminescence | Potency, µM (top dose mostly 115 µM), for inactives: top-dose activity, negative = inhibition, hits mostly inhibitors | AID 2015 | shares compounds with Pol eta inh-1 | actives 70% (n = 150)
GALK redox cs – counter-screen for GALK inhibitors: redox cycling H2O2 generation; shares compounds with Pol eta inh-1; Phenol red-HRP H2O2 redox cycling, absorbance 600 nm; Potency, µM (series often up to 115 µM), for inactives: top-dose activity change, negative = H2O2 signal, actives largely listed as inhibitors; actives 40% (n = 150)
HEK293 tox – reduces HEK-293 cell viability in GALK counter-screen. shares compounds with Pol eta inh-1. HEK-293 viability, ATP luminescence (CellTiter-Glo), 24/48 h. Potency, µM (doses to about 46.1 µM), for the others: at the top dose activity change, negative = cytotoxicity, most hits filed as inhibitors. actives 10% (n = 170). AID 2547; note: potency is the fitted concentration of half-maximal effect; % is set by controls: 0 for no effect and ±100 for the full control effect
Pol eta inh-2 – confirmation of human DNA polymerase eta inhibitors | shares compounds with Pol eta inh-1 | Pol eta primer extension, TAMRA/BHQ fluorescence, 10 min | Potency, µM, usual class: inhibitors | actives 64% (n = 2,600); note: potency is the fitted concentration of half-maximal effect
* hit, by the source's call; ? = inconclusive; nt = no result shown; [ ] = another dose, or the depositor's remark. Hits are enriched below; roughly 2.4% of the tested compounds scored in any of these assays. Calls come from the whole dose curve; as a rule, active = well fitted curve in the direction sought with a large enough effect; inconclusive = small, poorly fitted or top-dose-only effect, or another doubt; inactive = no such curve, though single readings can be large; an effect the other way counts as inactive or inconclusive.

SMILES	APEX1 inh	Pol eta inh-1	Pol beta inh	GLS inh	Pol iota inh	POLK inh	Pol eta inh-2	others
O=[N+]([O-])c1ccc(Sc2nc3ccccc3o2)c([N+](=O)[O-])c1	1%	50µM*	5%	-11%	11µM*	-4%	?
CC(=O)c1cccc(NC(=O)c2cccn(Cc3cccc(C)c3)c2=O)c1	nt	-9%	16%	-1%	17%	-7%[60.1 µM]	nt
Cc1ccccc1N1C(=O)/C(=C/c2ccco2)C(=O)NC1=S	0.075µM*	nt	0.32µM*	nt	nt	nt	nt	GALK confirm=?;GALK redox cs=-26%;HEK293 tox=-1%
Cc1cccc(N2C(=O)NC(=O)/C(=C\c3cc(C)n(-c4sc5c(c4C#N)CCCC5)c3C)C2=O)c1C	2%	20µM*	?	0%	20µM*	-21%	30*
CC1CCC(C(C)C)C(OP(N)(=O)c2ccccc2)C1 (centres undefined)	5%	-3%	3%	-1%	20%	-13%	nt
